Measured values taken from PubChem BioAssay AID602376 (Johns Hopkins Ion Channel Center, 2012).
Measured potencies and affinities stand elsewhere. Inconclusive results are not listed.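 The calls were made as follows: active = raises choline transporter activity at one or more tested doses and gives a fitted dose-response curve; inconclusive = no clear call, values can overlap the other calls; inactive = no choline transporter activation at any dose, or no curve.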

biological target: High affinity choline transporter 1 (Homo sapiens) (UniProt Q9GZV3); test: CHT activators, dose response, cell-based, 10-point CRC, membrane potential dye (AID 602376); settings: HEK293-CHT, choline-induced membrane potential dye, cells express CHT LV-AA mutant; series mostly up to 67 µM; percent activation: at the top concentration
Sequence (Q9GZV3 whole entry, looked up): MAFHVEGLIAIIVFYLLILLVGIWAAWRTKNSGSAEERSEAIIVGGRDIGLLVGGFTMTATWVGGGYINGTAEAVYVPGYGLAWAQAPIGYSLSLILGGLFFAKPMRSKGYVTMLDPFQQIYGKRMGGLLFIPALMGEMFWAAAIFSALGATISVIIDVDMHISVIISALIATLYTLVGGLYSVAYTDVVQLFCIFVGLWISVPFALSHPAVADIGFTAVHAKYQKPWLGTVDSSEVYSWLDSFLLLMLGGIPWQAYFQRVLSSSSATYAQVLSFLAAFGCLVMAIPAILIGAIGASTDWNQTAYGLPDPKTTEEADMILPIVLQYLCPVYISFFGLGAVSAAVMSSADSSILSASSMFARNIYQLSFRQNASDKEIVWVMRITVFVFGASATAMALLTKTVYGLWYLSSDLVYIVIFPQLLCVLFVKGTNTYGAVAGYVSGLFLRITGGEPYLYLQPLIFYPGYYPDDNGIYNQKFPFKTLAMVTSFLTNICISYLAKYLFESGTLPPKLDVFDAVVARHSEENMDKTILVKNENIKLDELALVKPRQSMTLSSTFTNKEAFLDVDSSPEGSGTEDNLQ

Percent activation, inactive:
CCC(C)c1ccccc1N1CC(C(=O)Nc2ccccc2N2CCCC2)CC1=O (stereo not given) 56.3%
CCCCn1c(N)c(N(CCC(C)C)C(=O)c2ccc(COc3ccccc3)o2)c(=O)[nH]c1=O 58.5%
O=C1CCN(Cc2ccccc2)CCN1[C@H](COc1ccccc1)Cc1ccccc1 68.6%
Cc1cccc2cc3c(N)c(C(=O)N4CCc5ccccc54)sc3nc12 133%
O=c1c2ccccc2nc2n1C(CSCc1ccc(Cl)cc1)CS2 (stereo not given) 92.1%
COC(=O)C1=C(C)N(Cc2ccccc2)C(=NCc2ccc(OC)cc2)N[C@H]1c1cccc(F)c1 86%
COc1ccc(C(=O)c2coc3ccc(O)c(CN4CCOCC4)c23)cc1 48.5%
CCN1C(=NCc2ccccc2)N[C@@H](c2ccccc2)[C@H](C(=O)OC)[C@H]1C 108%
CN1CCN(Cc2nc3ccccc3c(=O)n2Cc2nc(-c3ccccc3F)cs2)CC1 37.2%
CCn1cc(C(=O)OCC(=O)OC2CC(C)CCC2C(C)C)c(=O)c2ccc(C)nc21 (stereo not given) 70.2%
CCCCn1c(=N)n(CC(O)COc2ccccc2)c2ccccc21 (stereo not given) 130%
CC1Cc2cc(S(=O)(=O)N3CCN(c4ccccc4F)CC3)ccc2N1C(=O)C1CC1 (stereo not given) 72.5%
O=C(Nc1cccc(Cl)c1N1CCOCC1)c1cc([N+](=O)[O-])ccc1N1CCOCC1 61.5%
CC(C)C1Oc2ccccc2N(CC(=O)NC2CCCCC2)C1=O (stereo not given) 54.6%
Cc1cc(N2CCN(Cc3cn(C)nc3-c3ccccc3F)CC2)cc(C)n1 11.6%
Cc1ccc(-c2c(C(=O)N(C)Cc3ccccc3)oc(=O)c3ccccc23)cc1 79.7%
COc1ccc(-c2c(-c3cc(OC)c(OC)c(OC)c3)noc2C)cn1 94.6%
CC(=O)N1CCN(c2ccccc2NC(=O)COc2cc(C)ccc2C(C)C)CC1 19.2%
CCOC(=O)c1c(C)nc2ccccc2c1-c1ccccc1 66.6%
COc1cccc(C(c2nnnn2Cc2ccco2)N2CCN(c3cccc(C)c3C)CC2)c1OC (stereo not given) 73.6%
FC(F)(F)COc1nc(OCC(F)(F)F)nc(N2CCN(c3ccccc3)CC2)n1 69.1%
N=c1c2c(n(Cc3ccc(Cl)c(Cl)c3)c3c1CCC3)CCCC2 70.6%
CC(C)CN(C(=O)CSc1nnc(-c2cccs2)n1N)c1c(N)n(Cc2ccccc2)c(=O)[nH]c1=O 69.9%
COC(=O)c1sc(NC(=O)C(C)c2ccccc2)nc1C (stereo not given) 22.6%
COc1ccc(Br)cc1CN(C)C(=O)c1ccccc1OCc1c(C)noc1C 92.1%
CC(C)CCNC(=O)/C=C/c1ccc(Br)cc1 53%
CCc1cc2c(N3CCN(c4ccccc4)CC3)ncnc2s1 61.9%
COC(=O)c1ccccc1NC(=O)CN1CCN(C23CC4CC(CC(C4)C2)C3)CC1 74.9%
CCOc1ccc(S(=O)(=O)NCc2ccco2)c2ccccc12 69.7%
CN1CCN(CCCn2cnc3c(=O)oc4ccccc4c32)CC1 13.7%
Clc1ccc(CN2C3=NCCN3c3ccccc32)cc1Cl 76.6%
CCOC(=O)c1c(NC(=O)CSc2nc3ccccc3o2)sc(C(C)=O)c1C 86.3%
CCCC12CN(C(=O)c3ccc([N+](=O)[O-])cc3)CC(C)(CN(C(=O)c3ccc([N+](=O)[O-])cc3)C1)C2=O 97.7%
Cc1cccc2c(=O)cc(C)n(CC(=O)N3CCOCC3)c12 -3.24%
Cc1ccc(Cl)cc1N1CCN(C(=O)C2CCC(=O)N(C3CCCCCC3)C2)CC1 (stereo not given) 76.8%
O=C(c1ccco1)N(CCC(c1ccccc1)c1ccco1)Cc1ccccc1 (stereo not given) 61.2%
CCc1ccc(CN(C)C(=O)CCc2nc3ccccc3n(-c3ccc(OC)cc3)c2=O)cc1 88.1%
Cn1c(=O)c2c(nc(CN3CCCCC3)n2CCc2ccccc2)n(C)c1=O 46.7%
Cc1ccnc2nc(C(=O)Nc3nccs3)nn12 22.4%
CC(Sc1ccc(Cl)cc1)C(=O)Nc1ccccc1-c1ccccc1 (stereo not given) 50.3%
